# Test results as given in the supplement of paper PMC9694430.
# Structures can show the parent of a compound that is named as a salt.
# Assays:
# Assay in all cases: thermal shift delta Tm vs DMSO control; higher = stronger stabilization (binding)
# Settings in all cases: 12.5 µM; protein concentration 2 µM
# LOC_OS01G57100-cb003 = test system: LOC_OS01G57100-cb003
# Outline: (§1)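 Rice kinase domain constructs, made in E. coli and purified, were placed in 96-well plates at 2 μM in 19.5 μl of 100 mM potassium phosphate pH 7.5, 150 mM NaCl, 10% glycerol and 5 × SYPRO Orange, with compound in DMSO. A temperature ramp from 25°C to 95°C at 0.05°C/s was used for differential scanning fluorimetry. The melting temperature shift is a triplicate mean compared with DMSO-only protein, derived from Boltzmann fits.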
# LOC_OS01G60330-cb001 = test system: LOC_OS01G60330-cb001
# Outline: as §1
# LOC_OS01G60700-cb002 = test system: LOC_OS01G60700-cb002
# Outline: as §1
# LOC_OS01G63280-cb003 = test system: LOC_OS01G63280-cb003
# Outline: as §1
# LOC_OS01G67340-cb003 = test system: LOC_OS01G67340-cb003
# Outline: as §1
# LOC_OS01G70970-cb002 = test system: LOC_OS01G70970-cb002
# Outline: as §1
# LOC_OS02G07810-cb001 = test system: LOC_OS02G07810-cb001
# Outline: as §1
# LOC_OS02G08530-cb003 = test system: LOC_OS02G08530-cb003
# Outline: as §1
# LOC_OS02G14120-cb001 = test system: LOC_OS02G14120-cb001
# Outline: as §1
# LOC_OS02G17970-cb001 = test system: LOC_OS02G17970-cb001
# Outline: as §1
# LOC_OS02G45750-cb003 = test system: LOC_OS02G45750-cb003
# Outline: as §1
# LOC_OS02G54510-cb004 = test system: LOC_OS02G54510-cb004
# Outline: as §1
# LOC_OS03G04050-cb001 = test system: LOC_OS03G04050-cb001
# Outline: as §1
# LOC_OS03G12390-cb001 = test system: LOC_OS03G12390-cb001
# Outline: as §1
# LOC_OS03G27990-cb004 = test system: LOC_OS03G27990-cb004
# Outline: as §1
# LOC_OS03G50450-cb001 = test system: LOC_OS03G50450-cb001
# Outline: as §1
# LOC_OS03G50810-cb003 = test system: LOC_OS03G50810-cb003
# Outline: as §1
# LOC_OS04G35114-cb001 = test system: LOC_OS04G35114-cb001
# Outline: as §1
# LOC_OS04G38480-cb003 = test system: T1, LOC_OS04G38480-cb003
# T1 sequence (whole entry): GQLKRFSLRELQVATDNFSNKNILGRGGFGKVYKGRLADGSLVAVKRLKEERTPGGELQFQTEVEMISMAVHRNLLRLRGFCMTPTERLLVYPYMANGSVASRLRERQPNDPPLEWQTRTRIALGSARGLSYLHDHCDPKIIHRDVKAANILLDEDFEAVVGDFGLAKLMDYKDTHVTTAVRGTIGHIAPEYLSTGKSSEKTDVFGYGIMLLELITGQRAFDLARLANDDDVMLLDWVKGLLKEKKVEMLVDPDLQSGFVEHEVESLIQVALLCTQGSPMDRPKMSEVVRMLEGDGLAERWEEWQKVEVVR
# Outline: as §1
# LOC_OS04G41100-cb001 = test system: T2, LOC_OS04G41100-cb001
# T2 sequence (whole entry): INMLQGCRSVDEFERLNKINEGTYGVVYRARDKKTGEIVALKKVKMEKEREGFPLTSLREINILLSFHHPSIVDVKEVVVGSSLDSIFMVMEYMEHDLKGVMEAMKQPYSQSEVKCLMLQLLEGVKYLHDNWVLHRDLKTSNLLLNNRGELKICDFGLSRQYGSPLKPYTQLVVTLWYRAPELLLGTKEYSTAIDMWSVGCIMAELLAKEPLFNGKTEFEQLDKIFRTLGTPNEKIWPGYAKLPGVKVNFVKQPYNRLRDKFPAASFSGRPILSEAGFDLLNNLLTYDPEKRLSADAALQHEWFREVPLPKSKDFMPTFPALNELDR
# Outline: as §1
# 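Also: purified Escherichia coli-expressed rice kinase domain construct.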
SMILES,thermal shift delta Tm (LOC_OS01G57100-cb003) [°C],thermal shift delta Tm (LOC_OS01G60330-cb001) [°C],thermal shift delta Tm (LOC_OS01G60700-cb002) [°C],thermal shift delta Tm (LOC_OS01G63280-cb003) [°C],thermal shift delta Tm (LOC_OS01G67340-cb003) [°C],thermal shift delta Tm (LOC_OS01G70970-cb002) [°C],thermal shift delta Tm (LOC_OS02G07810-cb001) [°C],thermal shift delta Tm (LOC_OS02G08530-cb003) [°C],thermal shift delta Tm (LOC_OS02G14120-cb001) [°C],thermal shift delta Tm (LOC_OS02G17970-cb001) [°C],thermal shift delta Tm (LOC_OS02G45750-cb003) [°C],thermal shift delta Tm (LOC_OS02G54510-cb004) [°C],thermal shift delta Tm (LOC_OS03G04050-cb001) [°C],thermal shift delta Tm (LOC_OS03G12390-cb001) [°C],thermal shift delta Tm (LOC_OS03G27990-cb004) [°C],thermal shift delta Tm (LOC_OS03G50450-cb001) [°C],thermal shift delta Tm (LOC_OS03G50810-cb003) [°C],thermal shift delta Tm (LOC_OS04G35114-cb001) [°C],thermal shift delta Tm (LOC_OS04G38480-cb003) [°C],thermal shift delta Tm (LOC_OS04G41100-cb001) [°C]
Cc1cc(O)c(-c2ccc([C@@H](C)CN)cc2)c2c1[nH]c(=O)c1sccc12 [OTS514 hydrochloride],-0.04,2.08,1.5,0.46,0.86,0.57,0.41,1.3,4.21,1.52,0.87,1.1,0.44,0.55,0.52,0.04,0.85,1.39,1.65,3.58
COc1ccc(-c2ccc3c(N4CCOC[C@@H]4C)nc(N4CCOC[C@@H]4C)nc3n2)cc1CO,0.87,0.93,0.64,-0.13,-0.69,0.1,0.28,0.31,-1.22,-0.06,0.67,0.38,0.33,-0.12,0.09,0.41,0.18,0.4,-0.21,0.57
CCOc1cc2ncc(C#N)c(Nc3ccc(F)c(Cl)c3)c2cc1NC(=O)/C=C/CN(C)C [Pelitinib (EKB-569)],2.45,0.74,0.94,-0.05,0.12,0.22,0.84,0.59,0.98,0.01,4.93,0.37,0.32,0.42,3.2,0.73,1.15,5.5,0.56,0.56
Cc1cc(Nc2cc(N3CCN(C)CC3)nc(/C=C/c3ccccc3)n2)n[nH]1,0.41,9.2,0.77,0.17,0.51,3.04,0.72,2.41,7.14,-0.1,4.69,2.74,0.21,4.05,2.48,8.43,7.16,6.22,1.95,1.86
O=C(c1ccc(/C=C/c2n[nH]c3ccccc23)cc1)N1CCNCC1,1.7,11.6,0.48,0.98,4.9,6.89,0.73,4.1,7.17,0.42,14,0.61,0.27,6.79,6,4.25,4.42,8.77,2.61,0.96
CCn1c(=O)c(-c2cc[nH]n2)cc2c(C)nc(N)nc21,-0.09,0.91,0.72,0.14,0.34,0.36,0,0.79,0.62,0.52,0.15,0.22,0.35,0.21,0.09,0.05,0.28,0.94,0.82,0.15
CCn1c(C(=O)N(C2CC2)C2CC2)cc2c3c(ncn3C)c(Nc3cc(C)n(C)n3)nc21,1.18,1.11,1.61,0.73,0.2,0.33,0.6,1.47,4.36,1.3,1.23,0.33,0.44,1.55,0.13,0.66,1.38,2.5,1.2,0.58
Oc1ccc(Nc2nc(-c3ccc(Cl)cc3)cs2)cc1,-1.22,2.57,-0.25,3.13,0.86,1.06,0.81,-0.94,0.14,-0.04,0.87,-1.06,1.13,1.19,1.07,1.19,1.34,2.45,-1.18,0.69
COc1cc(Nc2c(C#N)cnc3cc(OCCCN4CCN(C)CC4)c(OC)cc23)c(Cl)cc1Cl [Bosutinib (SKI-606)],0.91,1.47,0.95,-0.23,-0.85,0.24,0.38,0.38,0.1,-0.22,0.12,0.16,0.26,0.07,0.12,-0.11,-0.09,0.86,1.14,0.53
CC(C)(C)c1nc(-c2cccc(NS(=O)(=O)c3c(F)cccc3F)c2F)c(-c2ccnc(N)n2)s1,2.01,7.29,1.89,19.8,1.21,3.43,1.44,1.92,3.94,1.55,2.7,2.41,0.43,0.52,0.49,1.42,1.63,2.09,2.46,2.47
O=C(Nc1cccnc1)c1cc(-c2ccnc(F)c2)ccc1OCc1ccccc1,0.33,0.69,0.86,-0.26,0.85,0.12,0.46,2.26,0.34,0.6,1.01,0.22,0.77,4.48,0.39,0.36,0.76,0.97,1.76,0.25
CN(c1ccccc1CNc1nc(Nc2ccc3c(c2)CC(=O)N3)ncc1C(F)(F)F)S(C)(=O)=O,2.5,2.26,1.26,6.35,3.07,9.4,1.12,2.68,8.26,0.68,11.6,1.85,0.4,6.91,2.93,3.16,5.31,5.87,3.54,2.86
